Source: PubChem BioAssay
BRCA1 expr act: increases BRCA1 expression; 1.1% of 380,000 active; AID 624202; Potency, µM (series often up to 46.1 µM), for inactives: top-dose activation, hits mostly activators; MCF7-BRCA1-FFLuc reporter, luminescence, 48 h; response scale: scaled: vehicle 0%, 10 µM genistein 100%; further: potency means the concentration at half of the fitted maximal effect; nearly all actives have a fitted effect of over 80% in size
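Quantitative HTS in MCF7 cells stably reporting BRCA1 expression via firefly luciferase. Compound treatment lasts 48 h at 37 °C in phenol-red free MEM. Activation is expressed relative to genistein at 10 microM and DMSO.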
PKM2 activator: activators of human pyruvate kinase M2; purified PKM2, Kinase-Glo ATP luminescence, activation; response scale: 0% is enzyme alone, no compound; Potency, µM (top dose mostly 57.5 µM), for inactives: at the highest dose activation, most hits filed as activators; 0.34% of 260,000 active; AID 1631; P14618; further: potency means the concentration at half of the fitted maximal effect; on the % scale 0 is the no-effect control and ±100 the full control effect; nearly all actives have a fitted effect of over 55% in size
Target sequence (P14618 whole entry, looked up): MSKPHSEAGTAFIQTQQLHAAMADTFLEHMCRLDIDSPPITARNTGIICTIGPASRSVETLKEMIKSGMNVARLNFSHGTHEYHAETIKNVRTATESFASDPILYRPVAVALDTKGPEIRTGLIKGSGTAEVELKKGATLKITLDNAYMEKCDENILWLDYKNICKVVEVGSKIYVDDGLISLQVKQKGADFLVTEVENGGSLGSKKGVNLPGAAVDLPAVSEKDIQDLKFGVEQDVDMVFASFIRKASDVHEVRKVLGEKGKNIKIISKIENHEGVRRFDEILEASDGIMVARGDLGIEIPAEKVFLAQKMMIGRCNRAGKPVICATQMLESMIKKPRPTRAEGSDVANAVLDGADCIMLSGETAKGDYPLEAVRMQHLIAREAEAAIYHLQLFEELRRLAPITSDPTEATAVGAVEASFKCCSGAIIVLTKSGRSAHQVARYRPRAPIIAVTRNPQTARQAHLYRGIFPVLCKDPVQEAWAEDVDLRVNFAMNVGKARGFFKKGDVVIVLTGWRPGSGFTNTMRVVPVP
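ATP formation by purified human PK-M2, quantified via coupled luciferase luminescence after 1 h at room temperature with 0.1 mM ADP and 0.5 mM PEP final.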
IL-2 act: activators of IL-2; AID 652025; 0.065% of 360,000 active; activation, % (series mostly up to about 46 µM); IL-2 activation reporter assay, cell-based qHTS; stimulated with anti-CD3/CD4/CD28 beads; in transgenic mouse T cells; in the data active means activation above about 50%; inconclusive means mostly about 30% to 49%; further: 0% is about no effect
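Unstimulated transgenic mouse T cells preincubated 60 min with compound, then stimulated with anti-CD3/anti-CD4-coated beads plus anti-CD28 for 18 h at 37 degrees C. IL-2 response read as EGFP and DsRed fluorescence by plate cytometry.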
Apoferritin bind: binds horse apoferritin like a general anesthetic. apoferritin/1-aminoanthracene competitive binding, fluorescence. Potency, µM (series often up to 77.5 µM), for the others: at the top dose activity change, negative = displacement, usual class: inhibitors. 0.074% of 350,000 active; further: potency means the concentration at half of the fitted maximal effect; on the % scale 0 is the no-effect control and ±100 the full control effect; nearly all actives have a fitted effect of over 20% in size
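Apoferritin-based anesthetic binding model; compound displacement of fluorescent 1-AMA measured as endpoint fluorescence after 10 minutes at room temperature, scaled to free-ligand and complex controls.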
Integrin act MD: activators of alpha7 integrin expression for muscular dystrophy. alpha7betagal myoblasts, beta-gal FDG fluorescence, 48 h. 0.064% of 350,000 active. Potency, µM (titrated, usually from 38.3 µM), inactives show top-dose activation, most hits filed as activators. AID 624291;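 further: potency means the concentration at half of the fitted maximal effect; 100% = response of the positive control SU9516; nearly all actives have a fitted effect of over 60% in size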
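alpha7betagal+/- myoblasts (passage 13, 250/well) treated 48 h at 37C with compounds at 1:260 dilution of DMSO stock. Lysed, then beta-galactosidase activity read as FDG fluorescence (ex 480/em 540) after 30 min, with pre-read for autofluorescence.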
* = called active by the depositor; [ ] = dose if it differs, or a comment. In the library only some 1.3% were active in any assay of this set; here they are far more common. Unless noted, the call rests on the fitted dose curve; in most records, active means well fitted curve in the direction sought with a large enough effect; inconclusive means small, poorly fitted or top-dose-only effect, or another doubt; inactive means no such curve, though single readings can be large; an effect the other way counts as inactive or inconclusive.

COc1ccc2nccc(/C=C/c3ccc(N(C)C)cc3)c2c1 was read as BRCA1 expr act -27.3%.
Screening O=C(NCC1CCCO1)Nc1cc(Cl)cc(Cl)c1 (stereo not given) returned BRCA1 expr act 3.3%, PKM2 activator -0.2%, IL-2 act 0.8, Apoferritin bind -18.5% and Integrin act MD 1.9%.
For COc1cc(/C=C/CN2CCN(Cc3ccc(C)o3)C(CCO)C2)ccc1O (stereo not given) the results were BRCA1 expr act 12.2%, PKM2 activator -0.3%, IL-2 act -1.2, Apoferritin bind -4.0% and Integrin act MD 14.1µM*.
`Cc1cc(OCc2cc(C(=O)N(C)C(C)c3ccccn3)no2)cc(C)c1Cl` (stereo not given) gave BRCA1 expr act 11.2µM*, PKM2 activator 0.6%, IL-2 act -0.6, Apoferritin bind inconclusive and Integrin act MD inconclusive.
O=C(Nc1ccc2c(c1)OCO2)c1cc(C2CC2)on1 was read as BRCA1 expr act 4.47µM*, PKM2 activator 2.6%, IL-2 act -1.8, Apoferritin bind -7.9% and Integrin act MD -27.0%.
For Cc1ccc(S(=O)(=O)N2CCN(C(=O)NCc3ccc(F)cc3)CC2)c(C)c1 the results were BRCA1 expr act -14.4%, IL-2 act -0.6, Apoferritin bind -13.0% and Integrin act MD 7.3%.
`COc1ccc(C(=O)N2c3ccccc3C(=O)OC2c2ccc3c(c2)OCO3)cc1` (stereo not given) gave BRCA1 expr act 11.2µM*, PKM2 activator -5.2%, IL-2 act -2.3, Apoferritin bind -16.5% and Integrin act MD 4.3%.
CC(CCc1ccccc1)NC(=O)Cn1c(=O)nc(-c2ccccc2)c2cc(Cl)ccc21 (stereo not given) was read as Apoferritin bind 51.7%.
Cc1ccc(NC(=O)C(=O)NCC2CCCO2)cc1 (stereo not given) was read as BRCA1 expr act 10µM*, PKM2 activator 1.8%, IL-2 act -2.2, Apoferritin bind -1.7% and Integrin act MD 5.0%.
`O=C(NCCCc1ccccc1)c1cnc2n(c1=O)CCS2` gave BRCA1 expr act 6.31µM*, PKM2 activator 3.6%, IL-2 act 2.7, Apoferritin bind 6.9% and Integrin act MD -6.4%[7.66 µM].
`C=CCN(CC=C)c1ccc(/C=C/c2ccnc3ccccc23)cc1` gave BRCA1 expr act 18.1%.
COc1ccc(OCCC(=O)NC2=NCCS2)cc1 was read as BRCA1 expr act 25.5%, PKM2 activator -2.9%, IL-2 act -3.0, Apoferritin bind 3.3% and Integrin act MD -11.5%.
`O=C(Nc1nc(-c2ccco2)cs1)c1ccccc1` gave BRCA1 expr act 8.91µM*, PKM2 activator inconclusive, IL-2 act 0.9, Apoferritin bind -13.3% and Integrin act MD 23.0%.
Cc1ccc(-c2nc(C=Nc3ccc(O)cc3)c(O)o2)cc1 was read as BRCA1 expr act -20.1%, PKM2 activator -8.3%, IL-2 act 76.5*, Apoferritin bind -22.1% and Integrin act MD -63.9%.
`N#Cc1cc2c(nc1SCc1ccncc1)CCC2` gave BRCA1 expr act 11.2µM*, PKM2 activator -0.7%, IL-2 act 1.0, Apoferritin bind -7.2% and Integrin act MD 9.2%.
For CN=C1S/C(=C\c2ccc(O)c(OC)c2)C(=O)N1C the results were BRCA1 expr act 10µM*, IL-2 act -0.6 and Integrin act MD -0.3%.
Screening O=C1CCc2cc(-c3csc(-c4ccc(O)cc4)n3)ccc2N1 returned BRCA1 expr act 3.7%.
Screening C[N+](C)(CCOc1ccccc1)Cc1ccccc1 returned BRCA1 expr act -4.4% and IL-2 act 0.9.
For Cc1ccc(C(=O)Cn2cnc3ccccc3c2=O)cc1C the results were BRCA1 expr act 4.47µM*, PKM2 activator 6.7%, IL-2 act -0.3, Apoferritin bind inconclusive and Integrin act MD 15.8%.
O=C(C1COc2ccccc2O1)N1CCc2ccccc21 (stereo not given) was read as BRCA1 expr act 11.2µM*, PKM2 activator -5.3%, IL-2 act 0.0, Apoferritin bind inconclusive and Integrin act MD 4.5%.
CCOC(=O)c1cc(-c2ccc(OC)cc2)n(CCC(=O)NCCc2ccccc2)c1C was read as Apoferritin bind -7.5%.
For O=C(CCCc1ccccc1)Nc1ccccn1 the results were BRCA1 expr act 62.7%, PKM2 activator -5.0%, IL-2 act -1.6, Apoferritin bind -9.9% and Integrin act MD inconclusive.
COc1cc2[nH]c(=O)n(CCCCCC(=O)N3CCN(c4ccc(Cl)cc4)CC3)c(=O)c2cc1OC was read as Apoferritin bind -8.2%.
c1ccc(COc2ccc(CNCc3cccnc3)cc2)cc1 was read as BRCA1 expr act 10µM*, PKM2 activator -3.5%, IL-2 act 3.0, Apoferritin bind inconclusive and Integrin act MD 0.0%.
`CCOC(=O)[C@H](Cc1ccc(O)cc1)NC(=O)c1ccccc1` gave Apoferritin bind 3.3%.
Screening Cc1ccc2c(cnn2C(=O)CCCC(=O)NC(C)c2ccccc2)c1 (stereo not given) returned BRCA1 expr act 2.51µM*, PKM2 activator 1.2%, IL-2 act -4.4, Apoferritin bind -10.6% and Integrin act MD -14.4%.
CCCCSc1nnc2c(n1)OC(c1ccc(C)s1)Nc1ccccc1-2 (stereo not given) was read as Apoferritin bind -10.1%.
For CCCCC(=O)Nc1nnc(/C=C/c2ccc(OC)cc2)s1 the results were BRCA1 expr act inconclusive, PKM2 activator -2.7%, IL-2 act 1.1, Apoferritin bind 6.7% and Integrin act MD -14.0%.
For CN(C)c1ccc(/C=C/c2cc(/C=C/c3ccc(N(C)C)cc3)c3ccccc3n2)cc1 the results were BRCA1 expr act -4.3%.
CNS(=O)(=O)c1ccc2c3c(cccc13)C(=O)N2C was read as BRCA1 expr act -26.5%, PKM2 activator 25.1%, IL-2 act -0.3, Apoferritin bind 639.0% and Integrin act MD 1.4%.
`CCOC(=O)c1c(C)[nH]c(C=Nc2ccccc2)c1O` gave PKM2 activator 4.0% and Apoferritin bind -10.9%.
`NNC(=O)CNC(=O)C12CC3CC(CC(C3)C1)C2` gave BRCA1 expr act -0.7%, PKM2 activator 2.7%, IL-2 act 6.2, Apoferritin bind 7.94µM* and Integrin act MD 13.6%.
Screening COc1cc(/C=C/c2ccnc3ccccc23)ccc1N(C)C returned BRCA1 expr act 11.2%.
For COc1ccc(N=C2S/C(=C\c3cc(C)n(C)c3C)C(=O)N2CC(C)C)cc1 the results were BRCA1 expr act -42.9%, PKM2 activator -7.1%, IL-2 act -5.1, Apoferritin bind inconclusive and Integrin act MD 9.1%.
